Screens deposited in PubChem by National Center for Advancing Translational Sciences (NCATS).
Most compounds without a hit are left out; they make up all but 9.4% or so of the library.
FLuc modulator: qHTS profiling assay for firefly luciferase inhibitor/activator using purifed enzyme and Km concentrations of substrates (counterscreen for miR-21 project). Potency, µM (titrated, usually from 57.5 µM), inactives show top-dose activity change, negative = inhibition, hits mostly inhibitors. purified FLuc, Km substrates, luminescence inhibition. 6.9% of 360,000 active;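 also: plate controls were vehicle for no effect and reference inhibitor for full effect; nearly all actives have a fitted effect of over 55% in size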
Target sequence (P08659 whole entry, looked up): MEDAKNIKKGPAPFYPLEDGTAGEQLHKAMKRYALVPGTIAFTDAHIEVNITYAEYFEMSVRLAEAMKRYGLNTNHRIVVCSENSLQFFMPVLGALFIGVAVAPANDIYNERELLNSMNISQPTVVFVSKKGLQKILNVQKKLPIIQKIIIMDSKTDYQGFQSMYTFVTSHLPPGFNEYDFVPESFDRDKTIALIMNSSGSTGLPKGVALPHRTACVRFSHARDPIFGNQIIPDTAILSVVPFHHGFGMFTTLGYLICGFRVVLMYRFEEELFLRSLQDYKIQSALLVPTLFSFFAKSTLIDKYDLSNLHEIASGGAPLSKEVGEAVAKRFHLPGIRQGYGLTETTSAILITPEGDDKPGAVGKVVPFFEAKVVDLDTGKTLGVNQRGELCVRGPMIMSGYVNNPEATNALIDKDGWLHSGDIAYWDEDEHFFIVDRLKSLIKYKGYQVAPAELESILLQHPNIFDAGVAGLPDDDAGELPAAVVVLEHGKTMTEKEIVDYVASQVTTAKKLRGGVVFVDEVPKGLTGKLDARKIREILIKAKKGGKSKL
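Purified P. pyralis luciferase, 10 nM final, with Km-level 10 uM D-luciferin and 10 uM ATP in 50 mM Tris acetate pH 7.5, 10 mM Mg acetate, 0.01% Tween-20, 0.05% BSA; 6-point qHTS titration about 60 µM downward; luminescence read.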
NPC1 prom act: qHTS Assay for NPC1 Promoter Activators. Huh7 NPC1 promoter luciferase reporter, 24 h. Potency, µM (highest dose often 9.22 µM), for the others: at the highest dose activation, hits mostly activators. 2.4% of 320,000 active. AID 485313, 2010; also: % of control where 0% means no effect; nearly all actives have a fitted effect of over 60% in size
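Readout is luciferase luminescence, reflecting NPC1 promoter activation in stably transfected Huh7 cells after 24 h compound exposure at 37 °C in reduced-serum medium with 10% FBS.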
ELG1 DNA repair: qHTS screen for small molecules that inhibit ELG1-dependent DNA repair in human embryonic kidney (HEK293T) cells expressing luciferase-tagged ELG1 | HEK293T ELG1-luciferase reporter, luminescence, 16 h; DNA damage induced by 5-fluorouridine | Potency, µM (titrated, usually from 46.1 µM), for inactives: top-dose activity change, negative = inhibition, most hits filed as inhibitors | 2.3% of 330,000 active; also: % is scaled to controls: 0 for no effect and ±100 for the full control effect; nearly all actives have a fitted effect of over 55% in size
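5-Fluorouridine DNA damage + compound/DMSO, 2,000 cells/well, 16 h, 37 °C/5% CO2. ONE-Glo, 30 min RT, luminescence. Readout = decrease in reporter signal.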
SMN2 splice enh: qHTS Assay for Enhancers of SMN2 Splice Variant Expression. HEK293 SMN2-luciferase splicing reporter, luminescence, 30-36 h. AID 1458, 2008. 2.8% of 210,000 active. Potency, µM (series often up to 46.1 µM), inactives show at the highest dose activity change, positive = activation, hits mostly activators; also: % of control where 0% means no effect; nearly all actives have a fitted effect of over 55% in size
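HEK293 cells carry an SMN2 […]–luciferase reporter in which exon 7 inclusion puts luciferase in frame. Cells were plated 10-12 h before compound addition, then incubated 30-36 h at 37C. ONE-Glo luminescence was read; sodium butyrate at 4.5 mM final served as control.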
Rab9 promoter act: qHTS Assay for Rab9 Promoter Activators. Potency, µM (series often up to 9.22 µM), for the others: top-dose activation, negative = inhibition, most hits filed as activators. Huh7 Rab9 promoter-luciferase reporter, luminescence, 24 h. 2.8% of 320,000 active; also: % of control where 0% means no effect; nearly all actives have a fitted effect of over 60% in size
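Steps: seed 1500 Huh7 Rab9-luc cells per well, rest 2 h at 37 °C; add compound in DMSO; incubate 24 h; add luciferase reagent, 10 min ambient; read luminescence.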
ELG1 genotoxic: qHTS screen for small molecules that induce genotoxicity in human embryonic kidney (HEK293T) cells expressing luciferase-tagged ELG1. HEK293T ELG1-luciferase reporter, luminescence, 16 h. Potency, µM (doses to about 46 µM), inactives show at the highest dose activity change, positive = activation, most hits filed as activators. 1.3% of 330,000 active. AID 504466, 2011; also: % of control where 0% means no effect; nearly all actives have a fitted effect of over 60% in size
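Step 1: seed 2,000 HEK293T ELG1-luciferase cells per well. Step 2: add compound or DMSO, incubate 16 hr at 37 °C. Step 3: ONE-Glo, 30 min at room temperature, read luminescence.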
An asterisk follows results filed as active; ? = inconclusive; nt = not tested or not shown; ! = not confirmed by another sample; [ ] = another dose, or the depositor's remark. Calls follow the shape of the dose curve; as a rule, active = well fitted curve in the direction sought with a large enough effect; inconclusive = small, poorly fitted or top-dose-only effect, or another doubt; inactive = no such curve, though single readings can be large; an effect the other way counts as inactive or inconclusive. Potency is read from the fitted curve at half-maximal effect.

SMILES	FLuc modulator	NPC1 prom act	ELG1 DNA repair	SMN2 splice enh	Rab9 promoter act	ELG1 genotoxic
Cc1ccc(CC2CC(=O)N(c3ncccn3)C2=O)cc1 (stereo unspecified)	1.2%	-0.9%	?	nt	-2.2%	1.0%
CSc1ncc(C(=O)Nc2ccccc2C(F)(F)F)c(-c2ccccc2)n1	-1.7%	nt	nt	nt	nt	nt
Cc1ccc2nc(-c3ccc(NC(=O)C4CCCO4)cc3)[nH]c2c1 (stereo unspecified)	0.601µM*	0.282µM*	?	0.562µM*	0.316µM*	?
Cc1nc2ncnn2c(N2CCCC(C(=O)Nc3ccc4c(c3)CCC4)C2)c1C (stereo unspecified)	-2.6%	-3.5%	17.8µM*	-38.1%	-14.9%	-9.8%
O=C(/C=C/c1ccc(Cl)cc1)NC1CC2CCC1C2 (stereo unspecified)	23.9µM*	6.9%	?	3.4%	11.1%	?
CC[C@H](C)C(=O)O[C@H]1C[C@@H](C)C=C2C=C[C@H](C)[C@H](CC[C@@H]3C[C@@H](O)CC(=O)O3)[C@H]21	3.8%	2.7%	8.8%	15.8µM*!	0.1%	-0.5%
COCCn1c(=O)c(-c2cccs2)nc2cnc(Oc3ccc(OC)cc3)nc21	nt	nt	nt	-24.6%	nt	nt
CC(CO)(CO)Nc1ncnc2ccccc12	nt	nt	nt	-22.3%[9.22 µM]	nt	nt
COc1ccccc1CNC(=O)CSC1=Nc2ccccc2N=C(c2ccc(F)cc2)C1	-18.8%	nt	nt	nt	nt	nt
CCOC(=O)N1CCC(NC(=O)c2cc3sccc3n2CC)CC1	-7.3%	0.3%	-8.5%	-13.0%	2.0%	3.5%
COc1ccc(C)cc1NC(=O)CSc1nnc(COc2ccccc2)n1Cc1ccco1	-3.5%	-3.0%	18.4µM*	-27.9%	15.2%	1.3%
Cc1nc(-c2cccc(NC(=O)C(C)Oc3ccccc3)c2)cs1 (stereo unspecified)	?	-4.5%	-0.2%	nt	2.6%	-13.6%
Cc1cc(C)nc(Nc2ccc(N3CCCC3)cc2)n1	19µM*	20.1%	-10.8%	12.9%	25.8%	?
O=C1CC(Cc2ccc(Cl)cc2)C(=O)N1c1ccncc1 (stereo unspecified)	3.6%	0.9%	?	-16.1%	-1.8%	-0.9%
CCOC(=O)c1cnc(-n2nc(C)cc2C)nc1NC1CCCC1	-1.4%	-7.0%	?	nt	-13.0%	-8.6%
CC(=O)N1c2ccc(S(=O)(=O)N3CCC(C(=O)NCc4ccc(Cl)cc4)CC3)cc2CC1C (stereo unspecified)	0.6%	4.7%	10.3µM*	nt	9.1%	-1.3%
CCC1CCc2nc3sc(C(=O)Nc4ccc(C)cc4C)c(N)c3cc2C1 (stereo unspecified)	2.5%	nt	nt	-14.2%	nt	nt
Cc1nn(CCC(=O)Nc2cc(F)ccc2F)c(=O)c2nn(-c3ccccc3)c(C)c12	-1.5%	nt	nt	nt	nt	nt
COc1cc2[nH]c(=O)n(Cc3ccc(C(=O)NCc4ccccc4)cc3)c(=O)c2cc1OC	6.1%	nt	nt	5.4%	nt	nt
CC(C)C(NC(=O)c1ccc(C(C)(C)C)cc1)C(=O)OCC(=O)NC(=O)Cc1ccccc1 (stereo unspecified)	21.3µM*	1.4%	-0.3%	17.4%	-4.0%	0.3%
O=C(COC(=O)COc1ccccc1)Nc1ncc([N+](=O)[O-])s1	?	3.5%	16.6%	nt	2.8%	-0.9%
O=C(Nc1ccc([N+](=O)[O-])cc1)Nc1cnccn1	-2.3%	2.0%	-14.2%	nt	-2.3%	-18.3%
Cc1cccc(NC(=O)c2ccc(-c3nc(CSc4ccccc4)c(C)o3)cc2)c1C	-11.3%	nt	nt	nt	nt	nt
CCc1c(C)nc2ncnn2c1NCCc1ccc(OC)c(OC)c1	-5.8%	-1.6%	11.6µM*	-58.8%	-6.3%	-4.1%
COc1cc(-c2nc3ccc(C)cn3c2Nc2ccc3c(c2)OCCO3)ccc1O	21.3µM*	1.2%	8.0%	?	0.3%	4.5%
CCc1ccc(Nc2nc(C)cc(C)n2)cc1	12µM*	?	?	nt	5.01µM*	?
Cc1cccc(C(=O)NNC2=C(C(=O)C(F)(F)F)CCC2)c1O	?	-3.2%	20.6µM*	-96.6%	-7.9%	-22.6%
